Test results as given in PubChem BioAssay (Tox21).
Values joined by “and” are separate entries in the source; they are usually repeats but may differ in a detail not shown here. Equal entries are not always repeated. Records with an inconclusive call do not appear. Where a call stands in place of a potency, no number is given. A structure can be active in one record and inactive in another. Active and inactive are the calls of the source. Unless noted, calls follow the shape of the dose curve; as a rule, active = well fitted curve in the direction sought with a large enough effect in the repeat runs; inconclusive = weak or mixed curves; inactive = no such curve, though single readings can be large; an effect the other way counts as inactive or inconclusive.

Assays:
[1] = Caspase-3/7 induction in HepG2 cells by small molecules, qHTS assay (AID 1346978); also: nearly all actives have a fitted effect of over 15% in size
How it was run: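 Wild-type HepG2 cells (2,000/well) were settled 5 h at 37 C, 5% CO2, then exposed to compounds in DMSO for 17 h. Caspase-3/7 activity was read by luminescence 30 min after adding Caspase-Glo 3/7 reagent at room temperature.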

[2] = Caspase-3/7 induction in HepG2 cells by small molecules, qHTS cell viability counter screen (AID 1346981); also: nearly all actives have a fitted effect of over 30% in size; also: potency is read from the fitted curve at half-maximal effect
How it was run: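 Cell viability is measured as a cytotoxicity counter screen alongside the Caspase-Glo 3/7 readout in identical wells. Wild-type HepG2 cells are treated with test compounds for 16 hr at 37 C before CellTiter-Fluor addition and a 1-hr incubation.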

[3] = biological target: Nuclear receptor subfamily 1 group I member 2 (Homo sapiens) (UniProt O75469); assay: Human pregnane X receptor (PXR) small molecule agonists, qHTS assay (AID 1346982); also: nearly all actives have a fitted effect of over 35% in size; also: potency is read from the fitted curve at half-maximal effect
How it was run: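 Cells: HepG2 stably carrying PXR-Luc. Medium held 5% charcoal-stripped FBS. Compounds in DMSO added after 5 hr plating, incubated 24 hr, then luminescence quantified with ONE-Glo.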

[4] = biological target: Acetylcholinesterase (Homo sapiens) (UniProt P22303); assay: Acetylcholinesterase (AChE) small molecule antagonists: colormetric cell-based qHTS assay (AID 1347395; calls by dose curve; also: nearly all actives have a fitted effect of over 30% in size; also: potency is read from the fitted curve at half-maximal effect)
How it was run: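 Homogeneous whole-cell format. SH-SY5Y cells seeded overnight, dosed with compound (30 min, 37 C, 5% CO2), then given DTNB/acetylthiocholine cocktail for 90 min at 37 C; colorimetric signal.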

[5] = biological target: Acetylcholinesterase (Homo sapiens) (UniProt P22303); assay: Acetylcholinesterase (AChE) small molecule antagonists: enzyme-based qHTS assay (AID 1347397; calls by dose curve; also: nearly all actives have a fitted effect of over 55% in size; also: potency is read from the fitted curve at half-maximal effect); conditions: Potency: AChE enzyme activity inhibition
How it was run: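 Compound or DMSO vehicle was pin-transferred onto recombinant human AChE (50 mU/mL as dispensed) and left 30 min at room temperature. Acetylthiocholine with DTNB then started the reaction, read colorimetrically 10 min later.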

[6] = biological target: Acetylcholinesterase (Homo sapiens) (UniProt P22303); assay: Acetylcholinesterase (AChE) small molecule antagonists: fluorescence cell-based qHTS assay (AID 1347398; calls by dose curve; also: nearly all actives have a fitted effect of over 50% in size); conditions: Potency: AChE activity
How it was run: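 Using neuroblastoma SH-SY5Y cells as the enzyme source, test chemicals are preincubated 30 min at 37 C; AChE-driven acetylthiocholine cleavage is then quantified by thiocholine-dependent Thiolite Green fluorescence after 40 min at room temperature.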

[7] = biological target: Acetylcholinesterase (Homo sapiens) (UniProt P22303); assay: Acetylcholinesterase (AChE) small molecule antagonists: enzyme-based qHTS assay with human liver microsomes (AID 1347399; calls by dose curve; also: nearly all actives have a fitted effect of over 60% in size); conditions: Potency: qHTS inhibition
How it was run: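 Recombinant human AChE (50 mU/mL in the enzyme mix) and human liver microsomes (0.25 mg/mL final) were preincubated with compound and NADPH (0.25 mg/mL final) for 30 min at 37 C. Acetylthiocholine/DTNB was then added; thiocholine was read colorimetrically after 10 min at room temperature.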

[8] = biological target: Cytochrome P450 2D6 (Homo sapiens) (UniProt P10635); assay: Cytochrome P450 Family 2 Subfamily D Member 6 (CYP2D6) small molecule antagonists: luciferase reporter qHTS assay (AID 1671196); also: nearly all actives have a fitted effect of over 50% in size; also: potency is read from the fitted curve at half-maximal effect
How it was run: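 Enzyme and proluciferin substrate were first combined with test chemical for 10 min at room temperature. Adding NADPH regeneration solution started a 1 h reaction, stopped with luciferin detection reagent and read by luminescence 20 min later.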

[9] = biological target: Cytochrome P450 2C19 (Homo sapiens) (UniProt P33261); assay: Cytochrome P450 Family 2 Subfamily C Member 19 (CYP2C19) small molecule antagonists: luciferase reporter qHTS assay (AID 1671197); also: nearly all actives have a fitted effect of over 65% in size; also: potency is read from the fitted curve at half-maximal effect
How it was run: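 Compounds were tested on CYP2C19 activity via proluciferin conversion to luciferin. The 37C, 1 h reaction followed NADPH addition; detection reagent stopped it.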

[10] = biological target: Cytochrome P450 2C9 (Homo sapiens) (UniProt P11712); assay: Cytochrome P450 Family 2 Subfamily C Member 9 (CYP2C9) small molecule antagonists: luciferase reporter qHTS assay (AID 1671198); also: nearly all actives have a fitted effect of over 50% in size; also: potency is read from the fitted curve at half-maximal effect
How it was run: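 CYP2C9 activity was measured with a P450-Glo proluciferin substrate. Enzyme–substrate mix was held with compound for 10 min at room temperature, then NADPH regeneration solution was added for 1 h at 37C. Luciferin product was read as luminescence.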

[11] = biological target: Cytochrome P450 1A2 (Homo sapiens) (UniProt P05177); assay: Cytochrome P450 Family 1 Subfamily A Member 2 (CYP1A2) small molecule antagonists: luciferase reporter qHTS assay (AID 1671199); also: nearly all actives have a fitted effect of over 50% in size; also: potency is read from the fitted curve at half-maximal effect
How it was run: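 Compounds were incubated with CYP1A2 and a luminogenic proluciferin substrate for 10 min at room temperature before the reaction was started with NADPH regeneration solution. After 1 h, detection reagent was added and light output, proportional to CYP activity, was recorded.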

[12] = biological target: Voltage-gated inwardly rectifying potassium channel KCNH2 (Homo sapiens) (UniProt Q12809); assay: Human Ether-a-go-go-Related Gene (hERG) channel small molecule antagonists: fluorescence cell-based qHTS assay (AID 1671200)
How it was run: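 Thallium served as the potassium surrogate; its influx into dye-loaded U2OS cells carrying the channel was measured by fluorescence over 2 min.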

[13] = biological target: Cytochrome P450 3A4 (Homo sapiens) (UniProt P08684); assay: Cytochrome P450 Family 3 Subfamily A Member 4 (CYP3A4) small molecule antagonists: luciferase reporter qHTS assay (AID 1671201)
How it was run: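 Relative luminescence units after 20 min with luciferin detection reagent served as read-out. Beforehand, CYP3A4 turned over a proluciferin substrate for 1 h at room temperature with NADPH regeneration, following 10 min compound preincubation.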

[14] = Caspase-3/7 induction in CHO-K1 cells by small molecules, qHTS cell viability counter screen (AID 1346979); also: nearly all actives have a fitted effect of over 35% in size; also: potency is read from the fitted curve at half-maximal effect
How it was run: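 Viability readout by fluorescence (CellTiter-Fluor) on wild-type CHO-K1 cells exposed for 16hr at 37C and 5% CO2 to compounds delivered in DMSO; reagent incubated 1hr before reading.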

[15] = Caspase-3/7 induction in CHO-K1 cells by small molecules, qHTS assay (AID 1346980); also: nearly all actives have a fitted effect of over 15% in size; also: potency is read from the fitted curve at half-maximal effect
How it was run: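 Wild-type cells were seeded at 1,500 per well and settled 5 hr at 37 C, 5% CO2, then exposed to DMSO-dissolved compounds for 17 hr. Caspase-Glo 3/7 reagent was added, and luminescence was read after 30min at room temperature.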

Sequence of Cytochrome P450 3A4 (Homo sapiens) (P08684 whole entry, looked up): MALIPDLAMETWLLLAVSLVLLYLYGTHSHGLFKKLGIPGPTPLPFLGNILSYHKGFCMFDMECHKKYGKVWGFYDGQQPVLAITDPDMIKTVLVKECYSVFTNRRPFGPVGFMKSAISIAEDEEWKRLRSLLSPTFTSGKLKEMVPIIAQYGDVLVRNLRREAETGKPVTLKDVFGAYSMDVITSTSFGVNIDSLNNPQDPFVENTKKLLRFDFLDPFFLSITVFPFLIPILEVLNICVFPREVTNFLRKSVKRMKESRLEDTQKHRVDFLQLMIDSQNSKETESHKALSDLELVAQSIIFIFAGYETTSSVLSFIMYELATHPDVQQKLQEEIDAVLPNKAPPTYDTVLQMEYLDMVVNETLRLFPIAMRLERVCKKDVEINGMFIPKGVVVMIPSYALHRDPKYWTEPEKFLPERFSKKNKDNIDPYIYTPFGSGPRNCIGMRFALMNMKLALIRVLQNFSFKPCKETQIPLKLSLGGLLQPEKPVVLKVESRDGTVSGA
Sequence of Cytochrome P450 1A2 (Homo sapiens) (P05177 whole entry, looked up): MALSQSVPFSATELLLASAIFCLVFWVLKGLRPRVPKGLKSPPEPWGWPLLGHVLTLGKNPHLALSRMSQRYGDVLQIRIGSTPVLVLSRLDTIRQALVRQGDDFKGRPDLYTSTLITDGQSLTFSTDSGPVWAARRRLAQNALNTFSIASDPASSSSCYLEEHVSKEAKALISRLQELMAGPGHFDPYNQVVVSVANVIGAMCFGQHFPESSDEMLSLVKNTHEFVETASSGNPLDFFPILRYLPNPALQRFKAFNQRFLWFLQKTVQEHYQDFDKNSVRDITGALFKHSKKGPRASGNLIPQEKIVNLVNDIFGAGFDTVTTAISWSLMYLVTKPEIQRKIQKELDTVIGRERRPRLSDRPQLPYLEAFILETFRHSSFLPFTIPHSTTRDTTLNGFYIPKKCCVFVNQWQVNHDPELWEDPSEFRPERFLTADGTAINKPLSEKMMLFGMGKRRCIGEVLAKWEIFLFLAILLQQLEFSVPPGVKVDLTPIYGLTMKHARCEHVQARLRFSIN
Sequence of Cytochrome P450 2D6 (Homo sapiens) (P10635 whole entry, looked up): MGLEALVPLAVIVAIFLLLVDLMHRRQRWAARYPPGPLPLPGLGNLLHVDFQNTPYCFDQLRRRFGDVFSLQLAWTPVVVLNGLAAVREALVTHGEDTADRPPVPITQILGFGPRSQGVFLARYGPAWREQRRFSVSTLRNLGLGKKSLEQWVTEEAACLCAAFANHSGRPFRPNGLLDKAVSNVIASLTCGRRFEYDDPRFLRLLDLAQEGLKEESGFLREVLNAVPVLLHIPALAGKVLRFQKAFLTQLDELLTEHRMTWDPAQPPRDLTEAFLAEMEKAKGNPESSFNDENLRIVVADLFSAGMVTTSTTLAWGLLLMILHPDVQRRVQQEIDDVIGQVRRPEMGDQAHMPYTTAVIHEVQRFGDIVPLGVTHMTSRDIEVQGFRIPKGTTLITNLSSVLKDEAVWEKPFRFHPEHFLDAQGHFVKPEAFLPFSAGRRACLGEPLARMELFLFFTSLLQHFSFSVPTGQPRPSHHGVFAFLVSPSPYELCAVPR
Sequence of Voltage-gated inwardly rectifying potassium channel KCNH2 (Homo sapiens) (Q12809 whole entry, looked up): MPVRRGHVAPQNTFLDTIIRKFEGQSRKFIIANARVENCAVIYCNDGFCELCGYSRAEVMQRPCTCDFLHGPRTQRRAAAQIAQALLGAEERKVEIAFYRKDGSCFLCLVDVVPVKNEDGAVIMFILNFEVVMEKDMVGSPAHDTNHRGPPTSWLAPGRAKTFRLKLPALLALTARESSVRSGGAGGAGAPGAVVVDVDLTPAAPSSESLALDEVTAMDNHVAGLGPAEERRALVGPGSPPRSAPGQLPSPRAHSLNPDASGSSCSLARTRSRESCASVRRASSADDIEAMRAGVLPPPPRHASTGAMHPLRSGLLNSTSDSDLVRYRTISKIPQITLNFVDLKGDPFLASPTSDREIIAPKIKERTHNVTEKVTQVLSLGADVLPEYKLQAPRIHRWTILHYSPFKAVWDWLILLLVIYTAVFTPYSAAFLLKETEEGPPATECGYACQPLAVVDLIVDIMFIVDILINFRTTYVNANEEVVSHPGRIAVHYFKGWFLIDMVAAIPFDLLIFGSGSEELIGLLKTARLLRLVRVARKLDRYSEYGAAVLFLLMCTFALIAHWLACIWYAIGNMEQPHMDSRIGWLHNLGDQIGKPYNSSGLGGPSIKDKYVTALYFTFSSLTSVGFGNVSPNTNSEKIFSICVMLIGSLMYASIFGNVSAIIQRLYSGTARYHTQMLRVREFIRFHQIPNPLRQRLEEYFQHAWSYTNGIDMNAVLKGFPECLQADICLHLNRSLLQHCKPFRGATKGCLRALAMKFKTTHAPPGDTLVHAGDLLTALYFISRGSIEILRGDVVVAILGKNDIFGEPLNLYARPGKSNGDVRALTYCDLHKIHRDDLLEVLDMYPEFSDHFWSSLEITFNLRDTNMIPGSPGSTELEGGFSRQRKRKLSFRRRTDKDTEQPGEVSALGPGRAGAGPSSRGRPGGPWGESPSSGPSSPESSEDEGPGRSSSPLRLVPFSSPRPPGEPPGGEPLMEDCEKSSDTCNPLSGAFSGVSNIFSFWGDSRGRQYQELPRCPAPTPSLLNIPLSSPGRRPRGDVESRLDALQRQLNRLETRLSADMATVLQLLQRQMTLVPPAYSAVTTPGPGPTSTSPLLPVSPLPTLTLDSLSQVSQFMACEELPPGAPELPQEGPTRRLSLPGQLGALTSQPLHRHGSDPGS
Sequence of Acetylcholinesterase (Homo sapiens) (P22303 whole entry, looked up): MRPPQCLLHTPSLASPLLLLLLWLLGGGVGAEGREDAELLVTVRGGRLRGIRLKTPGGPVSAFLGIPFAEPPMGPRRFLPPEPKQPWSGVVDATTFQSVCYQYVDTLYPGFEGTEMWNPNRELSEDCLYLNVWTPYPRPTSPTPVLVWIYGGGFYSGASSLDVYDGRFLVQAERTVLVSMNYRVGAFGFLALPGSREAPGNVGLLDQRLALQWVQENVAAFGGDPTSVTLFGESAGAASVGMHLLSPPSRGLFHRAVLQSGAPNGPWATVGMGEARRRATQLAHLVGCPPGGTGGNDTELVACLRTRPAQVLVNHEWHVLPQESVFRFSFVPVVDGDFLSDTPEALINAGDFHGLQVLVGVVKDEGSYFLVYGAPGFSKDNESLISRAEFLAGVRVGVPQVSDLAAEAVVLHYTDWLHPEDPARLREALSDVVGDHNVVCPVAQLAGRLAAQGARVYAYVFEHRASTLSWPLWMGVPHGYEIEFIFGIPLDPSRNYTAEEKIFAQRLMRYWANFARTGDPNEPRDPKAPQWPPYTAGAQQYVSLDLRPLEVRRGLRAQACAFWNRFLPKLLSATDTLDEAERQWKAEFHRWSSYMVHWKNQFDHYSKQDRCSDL
Sequence of Nuclear receptor subfamily 1 group I member 2 (Homo sapiens) (O75469 whole entry, looked up): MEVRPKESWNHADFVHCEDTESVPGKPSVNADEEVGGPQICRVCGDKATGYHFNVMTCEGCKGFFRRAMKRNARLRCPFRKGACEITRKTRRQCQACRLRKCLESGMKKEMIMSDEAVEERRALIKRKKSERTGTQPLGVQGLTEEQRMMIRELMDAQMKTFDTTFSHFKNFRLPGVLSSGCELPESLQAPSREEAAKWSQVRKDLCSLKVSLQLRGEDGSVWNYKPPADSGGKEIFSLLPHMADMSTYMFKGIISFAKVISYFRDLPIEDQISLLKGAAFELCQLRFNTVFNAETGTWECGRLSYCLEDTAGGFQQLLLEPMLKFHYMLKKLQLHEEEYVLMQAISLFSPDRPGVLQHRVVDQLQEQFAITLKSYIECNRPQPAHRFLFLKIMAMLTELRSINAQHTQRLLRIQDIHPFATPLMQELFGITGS
Sequence of Cytochrome P450 2C19 (Homo sapiens) (P33261 whole entry, looked up): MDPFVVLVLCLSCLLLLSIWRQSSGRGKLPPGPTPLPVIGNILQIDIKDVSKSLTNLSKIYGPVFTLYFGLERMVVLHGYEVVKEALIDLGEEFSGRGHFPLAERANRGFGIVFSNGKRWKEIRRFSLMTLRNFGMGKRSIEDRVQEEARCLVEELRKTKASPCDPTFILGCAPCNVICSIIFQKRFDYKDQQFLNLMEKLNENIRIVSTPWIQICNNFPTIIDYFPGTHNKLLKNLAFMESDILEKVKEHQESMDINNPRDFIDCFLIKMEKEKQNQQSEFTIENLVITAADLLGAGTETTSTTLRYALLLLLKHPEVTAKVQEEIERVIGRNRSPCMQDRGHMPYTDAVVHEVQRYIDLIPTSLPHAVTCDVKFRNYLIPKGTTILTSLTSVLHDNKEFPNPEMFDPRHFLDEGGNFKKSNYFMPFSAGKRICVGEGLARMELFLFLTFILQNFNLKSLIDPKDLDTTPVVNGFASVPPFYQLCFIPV
Sequence of Cytochrome P450 2C9 (Homo sapiens) (P11712 whole entry, looked up): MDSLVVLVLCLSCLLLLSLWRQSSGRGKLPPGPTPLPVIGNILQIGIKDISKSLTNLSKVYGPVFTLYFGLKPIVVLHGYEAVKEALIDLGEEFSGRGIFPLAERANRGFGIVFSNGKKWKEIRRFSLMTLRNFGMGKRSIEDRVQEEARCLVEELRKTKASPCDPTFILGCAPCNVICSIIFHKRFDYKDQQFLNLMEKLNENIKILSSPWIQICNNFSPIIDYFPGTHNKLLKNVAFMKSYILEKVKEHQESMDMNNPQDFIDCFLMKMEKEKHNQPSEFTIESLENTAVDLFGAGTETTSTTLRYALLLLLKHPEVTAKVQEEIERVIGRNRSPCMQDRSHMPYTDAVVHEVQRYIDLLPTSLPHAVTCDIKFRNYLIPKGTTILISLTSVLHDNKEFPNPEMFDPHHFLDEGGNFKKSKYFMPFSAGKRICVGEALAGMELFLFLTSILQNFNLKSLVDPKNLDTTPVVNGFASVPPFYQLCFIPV

Compound | Potency [1] | Potency [2] | Potency [3] | Potency [4] | Potency [5] | Potency [6] | Potency [7] | Potency [8] | Potency [9] | Potency [10] | Potency [11] | Potency [12] | Potency [13] | Potency [14] | Potency [15]
Brc1ccc(Oc2cc(Br)c(Br)cc2Br)c(Br)c1 | inactive | inactive | 17.2 µM (active) and 30.9 µM (active) | inactive | inactive | inactive | inactive | 35.6 µM (active) and inactive | 1.78 µM (active) and 1.27 µM (active) | 31.7 µM (active) and 18 µM (active) | 31.7 µM (active) and 32 µM (active) | inactive | inactive |  | 
C=CC(=O)OCCO | inactive | inactive | inactive | inactive | inactive |  | inactive | inactive | inactive | inactive |  | inactive | inactive | 55.3 µM (active) | 
Oc1c(Cl)c(Cl)c(Cl)c(Cl)c1Cl | inactive | inactive |  | inactive | inactive | inactive | inactive | inactive and 796 nM (active) | 34.9 µM (active) and 15.9 µM (active) and inactive |  | 62 µM (active) and 35.5 µM (active) and 79.6 µM (active) | inactive | inactive | inactive | 
CCC(C)c1ccc(O)cc1 (stereo unspecified) | inactive | inactive | inactive | inactive | inactive |  |  | inactive | inactive |  | 35.9 µM (active) and 31.7 µM (active) | inactive | inactive | inactive | 
NNC(=S)NN | inactive |  | inactive | inactive | inactive | inactive | inactive | 65 µM (active) | 32.6 µM (active) and 39.9 µM (active) | 65 µM (active) | 41 µM (active) and 31.7 µM (active) | inactive |  |  | 56 µM (active) and inactive
Cc1cc(C)cc(C)c1 | inactive | inactive | inactive | inactive | inactive |  | inactive | inactive | inactive | inactive | inactive | inactive | inactive | inactive | 
CNC(=O)Oc1cccc2c1OC(C)(C)O2 | inactive | inactive | inactive | 1.04 µM (active) and 399 nM (active) | 1.65 µM (active) and 356 nM (active) |  |  | inactive | 36.9 µM (active) and 71 µM (active) |  | 35.6 µM (active) | inactive | inactive | inactive | 
C1=Cc2cccc3cccc1c23 | inactive | inactive |  | inactive | inactive |  | inactive | inactive |  | inactive | 31.2 µM (active) and 25.2 µM (active) | inactive | inactive | inactive | 
CCOC(=O)C(C)OC(=O)c1cc(Oc2ccc(C(F)(F)F)cc2Cl)ccc1[N+](=O)[O-] (stereo unspecified) | inactive | inactive | 30.5 µM (active) | inactive | inactive | inactive | inactive |  | 6.3 µM (active) and 6.33 µM (active) | 7.06 µM (active) and 7.1 µM (active) | inactive | inactive | inactive |  | inactive
CCC(C)c1cc([N+](=O)[O-])cc([N+](=O)[O-])c1O (stereo unspecified) | inactive | inactive and 17.2 µM (active) |  | inactive | inactive | inactive | inactive | inactive | inactive and 79.6 µM (active) | inactive | inactive and 63.3 µM (active) | inactive | inactive | inactive and 15.4 µM (active) | 
